The antibiotic and cytotoxicity screens of Wong et al. (2023)
About 3,300 (8.5%) of roughly 39,000 compounds were called active. This excerpt belongs to a sample that is enriched for actives.

System: HepG2
Assay: cytotoxicity call (relative viability < 0.9)
Conditions: 10 µM

SMILES	cytotoxicity call
COc1ccc(NC(=O)Nc2ccc3c(c2)CC(=O)N([C@H](C)CO)C[C@H](C)[C@H](CN(C)CC2CCCCC2)O3)cc1	inactive
Cc1noc(C)c1NC(=O)Nc1ccc2c(c1)C(=O)N([C@@H](C)CO)C[C@@H](C)[C@H](CN(C)S(=O)(=O)c1cccs1)OCCCC[C@H](C)O2	inactive
COC(=O)CNC(=O)c1ccc(S(=O)(=O)N2CCOCC2)cc1	inactive
COc1ccc2c3c([nH]c2c1)[C@H](CO)N(CC1CCCC1)C[C@]13CCN(CC1)C(=O)Nc1cccc(c1)F	inactive
C[C@H]1CN([C@@H](C)CO)C(=O)c2cccc(NC(=O)c3ccc(-c4nccs4)cc3)c2O[C@@H]1CN(C)Cc1ccc(C(F)(F)F)cc1	active
C[C@@H]1CCCCO[C@H](CN(C)Cc2ccc(C(F)(F)F)cc2)[C@H](C)CN([C@@H](C)CO)C(=O)c2cc(NC(=O)Nc3ccc(F)cc3)ccc2O1	active
CCOC(=O)c1snc2c(=O)nc[nH]c12	inactive
Cc1ccc(S(=O)(=O)Nc2ccc3c(c2)C(=O)N([C@H](C)CO)C[C@@H](C)[C@H](CN(C)Cc2ccc(Cl)c(Cl)c2)OCCCC[C@H](C)O3)cc1	active
O=C1C[C@@](C(=O)NCc2ccccc2)(c2ccc([N+](=O)[O-])cc2)[C@@H](c2ccc(CO)cc2)N1CC12CC3CC(CC(C3)C1)C2	inactive
Cc1noc(C)c1S(=O)(=O)Nc1ccc2c(c1)CC(=O)N([C@@H](C)CO)C[C@H](C)[C@@H](CN(C)Cc1ccc(Oc3ccccc3)cc1)O2	inactive
CC(=O)O[C@@H](C)C[N+](C)(C)C	inactive
N#CN=C1NC(=O)CC(=O)N1	inactive
C[C@H]1CCCCO[C@H](CN(C)CC2CCCCC2)[C@@H](C)CN([C@@H](C)CO)C(=O)c2cc(NC(=O)Nc3cccc4ccccc34)ccc2O1	active
C[C@@H]1CN([C@@H](C)CO)C(=O)Cc2cc(NC(=O)Cc3ccccc3)ccc2O[C@@H]1CN(C)Cc1ccc(C(F)(F)F)cc1	active
C[C@H]1CN([C@@H](C)CO)C(=O)c2cc(NC(=O)CCC(F)(F)F)ccc2O[C@H]1CN(C)C(=O)Nc1ccc(C(F)(F)F)cc1	active
O=C(C[C@@H]1CC[C@@H](NC(=O)c2cccnc2)[C@H](CO)O1)NCCN1CCCCC1	inactive
C[C@@H]1CN([C@@H](C)CO)C(=O)c2cc(C#Cc3ccncc3)cnc2O[C@H]1CN(C)S(=O)(=O)c1ccccc1F	active
C[C@H]1CCCCO[C@H](CN(C)C(=O)NC2CCCCC2)[C@@H](C)CN([C@@H](C)CO)C(=O)c2cc(NC(=O)Nc3ccc(F)cc3)ccc2O1	inactive
C=CCN1C(=O)[C@@]2(O[C@@H](CCO)[C@H]([Si](C)(C)c3ccc(OC)cc3)[C@H]2C)c2cc(N(C=O)c3ccccc3)ccc21	active
C[C@@H]1CCCCO[C@@H](CN(C)S(=O)(=O)c2ccccc2)[C@H](C)CN([C@H](C)CO)C(=O)c2cc(NC(=O)Nc3ccc(F)cc3)ccc2O1	inactive
COc1ccc(S(=O)(=O)N(C)C[C@@H]2OCCCC[C@@H](C)Oc3ccc(NC(=O)Nc4ccc(C(F)(F)F)cc4)cc3C(=O)N([C@H](C)CO)C[C@@H]2C)cc1	inactive
CC(=O)OC1CCC2(C)C(CC(OC(C)=O)C3(C)C2CCC2(C)C(c4ccoc4)OC(=O)C4OC423)C1(C)C (stereo not drawn) [3beta-ACETOXYDEOXODIHYDROGEDUNIN ]	inactive
C[C@@H]1CCCCO[C@@H](CN(C)S(=O)(=O)c2cn(C)cn2)[C@H](C)CN([C@@H](C)CO)C(=O)c2cc(NC(=O)Nc3cccc4ccccc34)ccc2O1	inactive

SMILES	cytotoxicity call
CNC[C@@H]1OCCCC[C@@H](C)Oc2ccc(NC(=O)c3ccncc3)cc2C(=O)N([C@@H](C)CO)C[C@H]1C	inactive
C[C@@H]1CN([C@H](C)CO)C(=O)Cc2cc(NC(=O)NC3CCCCC3)ccc2O[C@H]1CN(C)Cc1ccc(Cl)c(Cl)c1	inactive
CO[C@H](CN(C)S(=O)(=O)c1cn(C)cn1)[C@H](C)CN(C(=O)Nc1ccc(C(F)(F)F)cc1)[C@H](C)CO	inactive
Cc1ccc(S(=O)(=O)N2C[C@@H](O)COC[C@H]3O[C@H](CC(=O)NCc4ccc5c(c4)OCO5)CC[C@@H]32)cc1	inactive
NC(=O)NS(=O)(=O)c1ccc(N)cc1	inactive
Cc1noc(C)c1S(=O)(=O)Nc1ccc2c(c1)C(=O)N([C@H](C)CO)C[C@@H](C)[C@H](CN(C)Cc1ccccc1)OCCCC[C@H](C)O2	inactive
N=C(N)SCCN	inactive
COc1ccc(S(=O)(=O)N2C[C@@H](O)COC[C@@H]3O[C@@H](CC(=O)NCc4ccc(Cl)c(Cl)c4)CC[C@H]32)cc1	active
C[C@@H]1CN([C@@H](C)CO)C(=O)Cc2cc(NC(=O)Nc3ccc(C(F)(F)F)cc3)ccc2O[C@@H]1CN(C)C(=O)Nc1ccc2c(c1)OCO2	active
Cc1ccc(S(=O)(=O)Nc2ccc3c(c2)C(=O)N([C@@H](C)CO)C[C@H](C)[C@@H](CN(C)C(=O)Nc2ccc(F)cc2)OCCCC[C@H](C)O3)cc1	inactive
O=C(CSc1nnc(-c2ccccc2)n1C1CCCCC1)Nc1ccc(S(=O)(=O)Nc2ccccn2)cc1	inactive
COc1ccccc1C#Cc1cnc2c(c1)C(=O)N([C@H](C)CO)C[C@@H](C)[C@@H](CN(C)S(=O)(=O)c1cn(C)cn1)O2	inactive
C[C@@H]1CN([C@@H](C)CO)S(=O)(=O)c2ccc(Br)cc2O[C@H]1CN(C)CC1CCOCC1	inactive
C[C@@H]1CN([C@H](C)CO)S(=O)(=O)c2ccc(C#Cc3ccc(F)cc3)cc2O[C@@H]1CN(C)S(=O)(=O)c1ccc(F)cc1	inactive
Cc1ccc(S(=O)(=O)Nc2ccc3c(c2)CC(=O)N([C@H](C)CO)C[C@@H](C)[C@H](CN(C)C(=O)Nc2cccc4ccccc24)O3)cc1	inactive
C[C@@H]1CN([C@H](C)CO)S(=O)(=O)c2ccc(/C=C/c3ccccc3)cc2O[C@@H]1CN(C)C(=O)CN1CCOCC1	inactive
C[C@H]1CN([C@@H](C)CO)C(=O)c2cc(NC(=O)CCN3CCOCC3)ccc2O[C@@H]1CN(C)C(=O)NC1CCCCC1	inactive
CC(C)NC(=O)Nc1ccc2c(c1)C(=O)N([C@@H](C)CO)C[C@@H](C)[C@@H](CN(C)C(=O)Nc1ccccc1)OCCCC[C@H](C)O2	inactive
C[C@@H]1CCCCO[C@@H](CN(C)S(=O)(=O)c2cccs2)[C@H](C)CN([C@@H](C)CO)C(=O)c2cc(NC(=O)Nc3ccccc3)ccc2O1	inactive
C[C@@H]1CN([C@@H](C)CO)C(=O)c2cccc(NC(=O)C3CCOCC3)c2O[C@H]1CN(C)S(=O)(=O)c1cn(C)cn1	inactive
C[C@@H]1CN([C@@H](C)CO)C(=O)Cc2cc(NS(=O)(=O)c3cccs3)ccc2O[C@@H]1CN(C)Cc1ccc(Oc2ccccc2)cc1	inactive
C[C@@H]1CN([C@@H](C)CO)C(=O)c2cc(NC(=O)c3ccncc3)ccc2O[C@@H](C)CCCCO[C@@H]1CN(C)C(=O)NC1CCCCC1	active
OCC1c2ccccc2-c2ccccc21	inactive

SMILES	cytotoxicity call
C[C@H]1CN([C@@H](C)CO)C(=O)Cc2cc(NC(=O)Nc3cccc4ccccc34)ccc2O[C@H]1CN(C)C(=O)Nc1ccc(F)cc1	inactive
COc1ccc(/C=C/CN2CCC(C(=O)N[C@@H](c3ccc(-c4ccccc4)cc3)c3cnccn3)CC2)cc1	active
C[C@@H](CO)N1C(=O)[C@@H]2[C@H]3C(=O)OCCC=C[C@H]3O[C@]23C=CCN(Cn2nnc4ccccc42)C(=O)[C@@H]13	inactive
C=CCNC(=O)[C@H]1[C@@H]2C(=O)O[C@@H](c3ccccc3)[C@@H](c3ccccc3)N2[C@@H](c2ccc(OCCO)cc2)[C@]12C(=O)Nc1ccc(C#CC3=CCCCC3)cc12	inactive
C[C@H]1CCCCO[C@H](CN(C)C(=O)Nc2ccccc2)[C@@H](C)CN([C@@H](C)CO)C(=O)c2cc(NC(=O)C3CCCCC3)ccc2O1	inactive
C[C@@H]1CCCCO[C@@H](CN(C)C(=O)CCC(F)(F)F)[C@H](C)CN([C@H](C)CO)C(=O)c2cc(NS(=O)(=O)c3cccs3)ccc2O1	inactive
Cc1ccc(S(=O)(=O)Nc2ccc3c(c2)C(=O)N([C@H](C)CO)C[C@@H](C)[C@@H](CN(C)Cc2ccccc2)OCCCC[C@@H](C)O3)cc1	inactive
C[C@H](CO)N1C[C@H](C)[C@@H](CN(C)Cc2ccc3c(c2)OCO3)Oc2ccc(NC(=O)Nc3ccc(C(F)(F)F)cc3)cc2C1=O	active
C[C@@H]1CN([C@H](C)CO)C(=O)c2cc(NC(=O)Nc3ccc(C(F)(F)F)cc3)ccc2O[C@@H]1CN(C)C(=O)NC1CCCCC1	active
C[C@@H]1CCCCO[C@H](CN(C)C(=O)Nc2ccc(C(F)(F)F)cc2)[C@H](C)CN([C@H](C)CO)C(=O)c2cc(NS(=O)(=O)c3ccccc3)ccc2O1	active
C[C@@H]1CN([C@H](C)CO)C(=O)c2cc(NC(=O)Cc3ccccc3)ccc2O[C@@H](C)CCCCO[C@@H]1CN(C)S(=O)(=O)c1ccc(Cl)cc1	inactive
Cc1noc(C)c1NC(=O)Nc1cccc2c1O[C@@H](CN(C)S(=O)(=O)c1ccccc1)[C@H](C)CN([C@H](C)CO)C2=O	inactive
C[C@H](CO)N1C[C@H](C)[C@H](CN(C)CC2CCCCC2)Oc2ccc(NC(=O)Nc3ccc(C(F)(F)F)cc3)cc2C1=O	active
CCC/C=C1\OC(=O)c2ccccc21	inactive
COCCCNC(=O)C[C@H]1SC(=N)NC1=O	inactive
CO[C@@H]1CN(C)C(=O)c2cc(NS(=O)(=O)CC(F)(F)F)ccc2OC[C@@H](C)N(Cc2ccccn2)C[C@H]1C	inactive
COc1ccc(NC(=O)Nc2ccc3c(c2)C(=O)N([C@H](C)CO)C[C@H](C)[C@H](CN(C)S(=O)(=O)c2ccc(F)cc2)OCCCC[C@@H](C)O3)cc1	inactive
C[C@H](CO)N1C[C@H](C)[C@H](CN(C)C(=O)Nc2ccc(C(F)(F)F)cc2)Oc2ncc(C3=CCCC3)cc2C1=O	inactive
C[C@H](CO)N1C[C@H](C)[C@H](CN(C)Cc2cccc(C(F)(F)F)c2)Oc2ncc(-c3cccc(C(F)(F)F)c3)cc2C1=O	inactive
C[C@@H]1CN([C@H](C)CO)C(=O)c2c(c3ccccc3n2C)-c2ccccc2CO[C@@H]1CN(C)C(=O)NC1CCCCC1	inactive
O=C(C[C@@H]1C[C@@H]2c3cc(NC(=O)Nc4ccccc4)ccc3O[C@@H]2[C@H](CO)O1)NCCN1CCCCC1	inactive
C[C@H](CO)N1C[C@H](C)[C@H](CN(C)Cc2ccc(-c3ccccc3)cc2)Oc2ccc(NC(=O)Nc3ccc(F)cc3)cc2C1=O	inactive
